Drawing on article PMC11062922 (Nature Chemical Biology, 2023), this text covers potency estimated from few doses for twelve molecules.

Set-up in all cases: species or system human, MV4-11 + K-562 + COLO205 + SK-N-BE2 + OVCAR-8
The test system of experiment [1] is BMPR1A. Particulars: read-out: apparent Kd, compound concentrations: 100 nM and 1000 nM (sheet 'Samples'), n = 1.
The subject of experiment [2] is SIK3. Particulars: read-out: apparent Kd, compound concentrations: 100 nM and 1000 nM (sheet 'Samples'), n = 1.
Experiment [3] deals with ABCD3. To be noted: read-out: apparent Kd, n = 1.
For experiment [4], the system named is PIM2. To be noted: read-out: apparent Kd, n = 1.
The subject of experiment [5] is CSNK1A1. Particulars: read-out: apparent Kd; compound concentrations: 100 nM and 1000 nM (sheet 'Samples'), CATDS: 4.3569659230054097E-2; n = 1.
Experiment [6] has as its system MAPK10. Particulars: read-out: apparent Kd; compound concentrations: 100 nM and 1000 nM (sheet 'Samples'), CATDS: 3.9230525665234099E-2; n = 1.
The test system of experiment [7] is MAPK11. To be noted: read-out: apparent Kd, compound concentrations: 100 nM and 1000 nM (sheet 'Samples'), n = 1.
In experiment [8] the test system is SYK. To be noted: read-out: apparent Kd, compound concentrations: 100 nM and 1000 nM (sheet 'Samples'), n = 1.
In experiment [9] the test system is TAOK1. Particulars: read-out: apparent Kd, compound concentrations: 100 nM and 1000 nM (sheet 'Samples'), n = 1.
Experiment [10] relates to ERCC2. Particulars: read-out: apparent Kd, compound concentrations: 100 nM and 1000 nM (sheet 'Samples'), n = 1.
In experiment [11] the test system is AURKA. To be noted: read-out: apparent Kd, n = 1.
Experiment [12] concerns CDK4. To be noted: read-out: apparent Kd; compound concentrations: 100 nM and 1000 nM (sheet 'Samples'), CATDS: 1.3251728133645901E-2; n = 1.
Experiment [13] has as its system ERBB3. To be noted: read-out: apparent Kd; compound concentrations: 100 nM and 1000 nM (sheet 'Samples'), CATDS: 1.39186209544408E-2; n = 1.
In experiment [14] the test system is LIMK1. Particulars: read-out: apparent Kd; compound concentrations: 100 nM and 1000 nM (sheet 'Samples'), CATDS: 7.0535341813333999E-2; n = 1.
Experiment [15] has as its system EPHB3. To be noted: read-out: apparent Kd, compound concentrations: 100 nM and 1000 nM (sheet 'Samples'), n = 1.
The test system of experiment [16] is PKN3. To be noted: read-out: apparent Kd, compound concentrations: 100 nM and 1000 nM (sheet 'Samples'), n = 1.
Experiment [17] has as its system NUAK1. Particulars: read-out: apparent Kd, compound concentrations: 100 nM and 1000 nM (sheet 'Samples'), n = 1.
The subject of experiment [18] is CDK7. To be noted: read-out: apparent Kd; compound concentrations: 100 nM and 1000 nM (sheet 'Samples'), CATDS: 2.7171532019021599E-2; n = 1.
For experiment [19], the system named is STK10. To be noted: read-out: apparent Kd; compound concentrations: 100 nM and 1000 nM (sheet 'Samples'), CATDS: 8.8435588705339796E-3; n = 1.
The mark [20] stands for this setting: compound concentrations:100 nM and 1000 nM (sheet 'Samples').

Read-outs that look alike come from different tables or passages of the source.

As for `Cl.Oc1cccc(Nc2ccnc3cc(-c4ccncc4)ccc23)c1` [GW494601A], the potency estimated from few doses in experiment [1] (CATDS: 2.7920432625818298E-2) is 313 nM; in experiment [2] (CATDS: 2.0843232752511001E-2), 1150 nM.
`CS(=O)(=O)Cc1ccc(Nc2nccc(-c3c(-c4cccc(NC(=O)C5CCCCC5)c4)nn4ncccc34)n2)cc1` [GSK350559A]: the potency estimated from few doses was 1580 nM in experiment [3] (setting [20]) and 2040 nM in experiment [4] (setting [20]).
In the case of `COc1ccc(Nc2nccc(N3CCC(NC(=O)Nc4ccc5c(c4)OCO5)C3)n2)cc1` (centres unmarked) [GSK1379745A], the potency estimated from few doses in experiment [3] (compound concentrations: 100 nM and 1000 nM (sheet 'Samples'), CATDS: 3.9996680208342399E-2) was 1500 nM; in experiment [5], 1260 nM; in experiment [6] it was 1570 nM; in experiment [7] (CATDS: 3.6090086264463E-2), 1900 nM; in experiment [8] (CATDS: 3.71249657659821E-2) it was 1780 nM; in experiment [9] (CATDS: 4.1153987901417902E-2) it was 1410 nM.
Turning to `Cl.O=C1N=C(NCc2ccccn2)S/C1=C\c1ccc2ncccc2c1` [RO4874953-001], the potency estimated from few doses in experiment [10] (CATDS: 7.2588346323970404E-2) was 1850 nM.
As to `CCn1cc(-c2ccnc3[nH]c(-c4cccc(CN(C)C)c4)cc23)c(-c2ccc(NC(=O)N(C)C)cc2)n1` [GSK1070916], the potency estimated from few doses is 1970 nM in [3] (setting [20]) and 197 nM in experiment [11] (setting [20]).
Consider `CC(C)c1nc(-c2cccc(NS(=O)(=O)c3ccccc3)c2)c(-c2ccnc(Nc3ccc4c(c3)CN(C)CC4)n2)s1` [GSK1649598A], for which the potency estimated from few doses in experiment [12] is 1400 nM; in experiment [13], 1140 nM; in experiment [14], 38.5 nM; in experiment [9] (CATDS: 1.55271176192178E-2), 769 nM.
As for `Cc1ccc(O)cc1Nc1ccnc2cc(-c3ccc(CN4CCCCC4)o3)ccc12` [GW557777X], the potency estimated from few doses in experiment [1] (CATDS: 1.65124596245807E-2) was 269 nM; in experiment [15] (CATDS: 2.1562283576004201E-2), 78.2 nM; in [2] (CATDS: 1.3583905279374199E-2), 975 nM; in experiment [8] (CATDS: 1.2716705388879999E-2) it was 1860 nM.
`COc1cc(Nc2ccnc3cc(-c4ccncc4)ccc23)cc(OC)c1OC.Cl` [GW494610A]: the potency estimated from few doses is 486 nM in [1] (CATDS: 3.04170421320503E-2), 1610 nM in experiment [7] (CATDS: 2.2230478875047501E-2), 24.1 nM in experiment [16] (CATDS: 0.111672357015452) and 160 nM in experiment [2] (CATDS: 4.52892719114492E-2).
In the case of `NC(=O)c1cccc(Nc2nccc(Nc3cccc4[nH]ncc34)n2)c1` [GW782612X], the potency estimated from few doses is 808 nM in [11] (compound concentrations: 100 nM and 1000 nM (sheet 'Samples'), CATDS: 4.2767473291312301E-2); 1090 nM in experiment [1] (CATDS: 3.8772747112030999E-2); 475 nM in [17] (CATDS: 5.2412926017760202E-2).
As to `O=C1N=C(NCc2cccs2)SC1Cc1ccc2ncccc2c1` (centres unmarked) [RO4629078-000], the potency estimated from few doses is 700 nM in [11] (compound concentrations: 100 nM and 1000 nM (sheet 'Samples'), CATDS: 9.8241479768662494E-3); 112 nM in [18]; 790 nM in experiment [15] (CATDS: 9.3855974911044807E-3); 778 nM in [10] (CATDS: 9.4373206529466905E-3); 771 nM in experiment [17] (CATDS: 9.4682639487438207E-3); 602 nM in experiment [16] (CATDS: 1.04428727598351E-2). The potency estimated from few doses in experiment [19] is 935 nM; in experiment [9] (CATDS: 7.4050083824812101E-3), 1730 nM.
For the molecule `Cl.Cl.Cl.c1ccc(Oc2ccc(Nc3ccnc4cc(-c5ccc(CN6CCNCC6)o5)ccc34)cc2)nc1.c1ccc(Oc2ccc(Nc3ccnc4cc(-c5ccc(CN6CCNCC6)o5)ccc34)cc2)nc1` [GW567142A], in experiment [8] (CATDS: 1.6781429181419099E-2), the potency estimated from few doses is 2160 nM.
For the molecule `O=C1N=C(NCCc2cccc(Cl)c2)S/C1=C\c1ccc2ncccc2c1` [RO4509201-000], the potency estimated from few doses in [4] (compound concentrations: 100 nM and 1000 nM (sheet 'Samples'), CATDS: 5.4743223774465499E-2) was 1820 nM.
